High-throughput results from PubChem BioAssay.
This is a sample that favours compounds with a hit; in the whole collection about 2.7% have one here.
ATXN2 expr inh – inhibitors of ATXN2 expression. HEK-293 ATXN2-luciferase reporter, luminescence, 24 h. Potency, µM (highest dose often 57 µM), most hits filed as inhibitors. hit rate 0.72% among 360,000; also: nearly all actives have a fitted effect of over 55% in size
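ATXN2-luciferase reporter cells (luciferase flanked by upstream and downstream ATXN2 gene portions) were treated 24 h at 37 °C with compounds at up to 57 uM. SteadyGlo luminescence gave expression; GF-AFC fluorescence gave viability.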
HepG2 tox-1 – kills HepG2 cells in TGF-b inhibitor counter-screen; HepG2 CAGA-GFP viability, ATP luminescence, 18 h; Potency, µM (titrated, usually from 46.1 µM), actives largely listed as cytotoxic; hit rate 0.76% among 410,000
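CellTiter-Glo luminescence gave cytotoxicity after 18 hours at 37 degrees C. The cells were HepG2 CAGA-GFP in 1% FBS DMEM, stimulated with 500 pg/mL TGF-beta after compound addition. %Activity was normalised to no-cell wells (complete cell-killing) and DMSO (no toxicity), and curves were fitted and classified.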
TGFb inhibitor – blocks TGF-b signaling | HepG2 CAGA-GFP TGF-b/SMAD3 reporter, GFP fluorescence, 18 h; TGF-beta stimulated, 500 pg/mL final | hit rate 1.2% among 410,000 | Potency, µM (top dose mostly 46.1 µM), usual class: inhibitors; also: nearly all actives have a fitted effect of over 65% in size
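Smad-responsive CAGA-GFP expression was quantified in HEPG2 cells exposed to compounds and 500 pg/mL final TGF-beta for 18 h at 37 degrees C; unstimulated wells defined full inhibition.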
ALOX12 inh – blocks human arachidonate 12S-lipoxygenase; hit rate 1.1% among 580,000; AID 1671190; P18054; purified 12hLO, xylenol orange hydroperoxide absorbance; Potency, µM (titrated, usually from 108 µM), usual class: inhibitors
Target sequence (P18054 whole entry, looked up): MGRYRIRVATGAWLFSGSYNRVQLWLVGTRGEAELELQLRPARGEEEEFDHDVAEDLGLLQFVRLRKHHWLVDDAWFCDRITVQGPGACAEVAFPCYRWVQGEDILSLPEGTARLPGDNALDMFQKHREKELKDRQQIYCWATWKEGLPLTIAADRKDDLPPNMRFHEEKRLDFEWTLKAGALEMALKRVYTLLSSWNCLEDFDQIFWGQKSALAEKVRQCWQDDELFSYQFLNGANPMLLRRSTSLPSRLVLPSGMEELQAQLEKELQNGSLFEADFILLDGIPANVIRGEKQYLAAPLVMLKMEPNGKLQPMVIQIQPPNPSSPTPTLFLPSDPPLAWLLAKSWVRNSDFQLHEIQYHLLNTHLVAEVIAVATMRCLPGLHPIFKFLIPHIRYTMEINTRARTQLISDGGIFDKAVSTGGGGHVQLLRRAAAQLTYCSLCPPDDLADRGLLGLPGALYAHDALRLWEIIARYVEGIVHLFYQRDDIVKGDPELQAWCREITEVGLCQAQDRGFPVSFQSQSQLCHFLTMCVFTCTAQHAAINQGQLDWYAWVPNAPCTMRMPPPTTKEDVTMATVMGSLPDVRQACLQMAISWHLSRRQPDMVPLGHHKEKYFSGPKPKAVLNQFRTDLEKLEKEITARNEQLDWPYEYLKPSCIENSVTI
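Purified human 12hLO at 150 nM in 25 mM Hepes, 0.01% Triton X-100, pH 7.0, preincubated 15 min at room temperature with compound. Reaction started with 40 uM arachidonic acid, 30 min at room temperature. Hydroperoxide measured by Fe-xylenol orange, 573/405 nm absorbance ratio.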
ATXN viability – cell viability loss in ATXN counter-screen; S2 cells (HEK-293 line with an ATXN2-luciferase reporter) viability, CellTiter-Fluor protease fluorescence, 24 h; AID 651635; hit rate 0.49% among 400,000; Potency, µM (doses to about 56.7 µM), most hits filed as cytotoxic; also: nearly all actives have a fitted effect of over 40% in size
TGFb CAGA inh – confirmation of TGF-b signaling inhibitors in HepG2 reporter cells; Potency, µM (doses to about 46.1 µM), usual class: inhibitors; hit rate 63% among 1,600; HepG2 CAGA-GFP TGF-b reporter, GFP fluorescence, 18 h; cells stimulated with TGF-beta, 500 pg/mL; shares compounds with TGFb inhibitor; also: nearly all actives have a fitted effect of over 65% in size
HepG2 tox-2 – HepG2 cytotoxicity, TGF-b inhibitor counterscreen. shares compounds with TGFb inhibitor. HepG2 CAGA-GFP viability, ATP luminescence, 18 h; cells stimulated with TGF-beta, 500 pg/mL. Potency, µM (series often up to 46.1 µM), usual class: inhibitors. hit rate 27% among 1,600; also: nearly all actives have a fitted effect of over 70% in size
TGFb CCL64 inh – orthogonal confirmation of TGF-b inhibitors in CCL64 cells | CCL64 CAGA-GFP reporter, TGF-b stimulated, GFP fluorescence, 18 h | shares compounds with TGFb inhibitor | hit rate 41% among 1,600 | Potency, µM (doses to about 46.1 µM), actives largely listed as inhibitors; also: nearly all actives have a fitted effect of over 65% in size
TGFb COP inh – blocks TGF-b signaling in HepG2 COP reporter. HepG2 COP-GFP TGF-b reporter, GFP fluorescence, 18 h; cells stimulated by added recombinant TGF-beta. shares compounds with TGFb inhibitor. Potency, µM (highest dose often 46.1 µM), actives largely listed as inhibitors. hit rate 3% among 1,600; also: nearly all actives have a fitted effect of over 70% in size
Numbers stand for hits; n = inactive; u = inconclusive; x = not tested or not shown. Calls follow the shape of the dose curve; as a rule, active = well fitted curve in the direction sought with a large enough effect; inconclusive = small, poorly fitted or top-dose-only effect, or another doubt; inactive = no such curve, though single readings can be large; an effect the other way counts as inactive or inconclusive.

SMILES	ATXN2 expr inh	HepG2 tox-1	TGFb inhibitor	ALOX12 inh	ATXN viability	TGFb CAGA inh	HepG2 tox-2	TGFb CCL64 inh	TGFb COP inh
Cc1cccc(C)c1Nc1n[nH]c(=S)s1	x	n	n	u	n	x	x	x	x
CCOC(=O)c1c(NC(=O)CN(C)C)sc(C(=O)N(CC)CC)c1C	n	n	n	n	n	x	x	x	x
N#Cc1ccccc1OCC(=O)c1ccc(NC(=O)c2ccccc2)cc1	x	x	x	n	x	x	x	x	x
CC(=O)Nc1ccc(NC2=C(Cl)C(=O)c3ccccc3C2=O)cc1	u	3.55µM	3.55µM	n	x	5.17µM	14.6µM	2.91µM	u
CC(=O)N1CCc2c(sc(NC(=O)c3ccc([N+](=O)[O-])o3)c2C#N)C1	n	n	5.6µM	u	u	4.1µM	3.3µM	10µM	u
CNc1nc2cc([N+](=O)[O-])c([N+](=O)[O-])cc2nc1NC	u	n	7.08µM	n	n	x	x	x	x
CCOc1ccc(N=Nc2ccc(O)c3ncccc23)cc1	u	n	n	n	u	x	x	x	x
CCOC(=O)C1=C[C@@H](C(C)(C)C)N(S(=O)(=O)c2ccc(OC)cc2)[C@H]1c1ccccc1	n	n	11µM	n	n	9.2µM	n	n	n
CC(C)(C)c1ccc(Cn2cnc(-c3ccc([N+](=O)[O-])cc3)c2)cc1	n	n	8.91µM	n	n	20.6µM	u	u	n
O=C1OC(Nc2nc3ccccc3s2)c2ccccc21 (centres undefined)	n	n	n	n	n	x	x	x	x
C=CCNC(=S)N/N=C1/CCC=C1CCCCC	x	x	x	35µM	x	x	x	x	x
CN(C)C(=O)c1cccc(-c2cc(NC=O)c3ncc(-c4ccc(F)cc4)n3c2)c1	n	n	8.9µM	n	n	5.2µM	n	u	n
CCOc1ccc(-c2cc3c(=O)n(CCNC(=O)c4cccc5[nH]ccc45)ccn3n2)cc1	x	x	x	n	x	x	x	x	x
CC1=C[C@@H](CN2C(=O)C(C)=C(C)C2=O)[C@H](C(C)C)C[C@H]1Cc1nc2ccccc2[nH]1	x	x	x	n	x	x	x	x	x
COC(=O)c1c(NC(=O)c2ccc([N+](=O)[O-])o2)sc2c1CCN(C(C)C)C2	u	n	20µM	n	u	2.6µM	10µM	26µM	n
C/C(=N\NC(=O)c1ccccc1-n1cccc1)c1ccccn1	x	n	14µM	n	2.8µM	10µM	u	u	n
N#Cc1c(NC(=O)/C=C/c2ccco2)sc2c1CCCC2	n	n	n	35.5µM	n	x	x	x	x
Brc1cccc[n+]1CCC[n+]1ccccc1Br	x	n	n	x	x	x	x	x	x
COc1ccc2c(c1OC)C(=O)OC2Nc1nc(-c2ccc(-c3ccccc3)cc2)cs1 (centres undefined)	n	n	7.1µM	n	n	23µM	n	u	n
O=C(CNCc1cccc(Cl)c1)N1CCc2ccccc2C1	n	n	n	u	n	x	x	x	x
COc1cccc(C2=NS(=O)(=O)N(C)C(C(=O)NC3CCCC3)=C2)c1	x	x	x	n	x	x	x	x	x
COc1ccc(OC)c(CN2CCCC(C(=O)c3ccccc3SC)C2)c1 (centres undefined)	u	n	u	n	u	u	u	u	n
Cc1cc(Nc2ccccc2)n(-c2ccccc2)n1	n	n	n	n	n	x	x	x	x
